The values that follow come from PubChem BioAssay (NCI).

Structures are written as SMILES. Compounds without any hit were thinned out: in the full panel of roughly 83,000, 20% have a hit.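 48-hour exposure, single concentration, 96-well plates; percent growth endpoint where 0 means no net growth. Active: below 10.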 Unmarked numbers belong to inactive results. Calls of active or inactive are those of the source.

For the test, the system named is COLO 205 colon. As to the kind of experiment: NCI-60 one-dose screen, 48 h (100 = growth as untreated, 0 = no growth, -100 = all killed). The following applies: 10 µM unless noted. On the procedure: Cells are grown in 96 well plates and exposed to the test compound for 48 hours. Compounds are tested at a single concentration, which is 10^-5 M for most compounds. The reported endpoint is percent growth (GI% or GIPRCNT), where numbers from 0 - 100% represent growth inhibition, and numbers from -100% - 0 represent cell death. For example, a value of 40 represents 60% growth inhibition. A value of 0 means no net growth occurred over the course of the experiment. A value of -40 indicates 40% of cells at the beginning of the experiment died by the end of the experiment. A value of -100 means all cells are dead at the end of the experiment.
NCI-60 Human Tumor Cell Lines Screen was performed using the standard one-dose NCI protocol, which is described in more detail at https://dtp.cancer.gov/discovery_development/nci-60/default.htm.
Compounds with GIPRCNT values below 10 were considered active. Activity score was based on GIPRCNT using the following formula: […]
Score is 0 for GIPRCNT values of 100 or above, 50 for GIPRCNT values of 0, and 100 for GIPRCNT values of -100.
Consider `CCCn1cc(/C=N\N=C2\C(=O)Nc3ccc(C)cc32)c2ccccc21`, for which the growth was -16.2% (active).
The figure for `Cc1ccc(C2=N[C@H]3CCC[C@@H]3N(c3ccccc3)C(C(Cl)Cl)=N2)cc1` is 98.8%; for `CN1CCN(C(=O)[C@@]2(C)CC[C@]3(C)CC[C@]4(C)C(=CC[C@@H]5[C@@]6(C)CC[C@H](OC(=O)c7cccnc7)C(C)(C)[C@@H]6CC[C@]54C)[C@@H]3C2)CC1` it is 68.3%.
The figure for `Clc1ccc2c(NCCCNC3CCCCC3)ccnc2c1` is 93.5%; for `COc1cc(C2=NN(C=O)C(c3cccc(Nc4ccnc5cc(C(F)(F)F)ccc45)c3)C2)cc(OC)c1OC` (stereo not given) it is 56.8%.
For `COc1ccc2c(c1)Oc1nc(N)c(C#N)c(N)c1C2Sc1ccc(O)cc1` (stereo not given) the value was 79.7%.
`CC(=O)c1ccc(NC(=O)CSc2nnc(-c3cc(-c4ccc(Cl)cc4)nc4ccccc34)o2)cc1`: the growth was 96.6%.
For `CCn1cc(C(=O)O)c(=O)c2cc(F)c(N3CCN(CC(=O)Nc4ccc(/C(C)=N/OC)cc4)CC3)cc21` the value was 102%; for `O=C1C(Cl)=C(Nc2ccc3c(c2NC2=C(Cl)C(=O)c4ccccc4C2=O)C(=O)c2ccccc2C3=O)C(=O)c2ccccc21`, 21.1%; for `Cc1nccc2c3ccc(OCc4cn(-c5ccccc5)nn4)cc3n(CCCc3ccccc3)c12`, 50.7%.
The figure for `Cn1c2c(c3ccc(-c4ccn[nH]4)cc3c1=O)C(=O)c1ccccc1-2` is 53.8%.
For `COc1cc(C(C)c2ccc3c(ccn3C)c2)cc(OC)c1OC` (stereo not given) the value was -56.6% (active).
On to `O=c1[nH]c2ccccc2cc1-c1nc2ccncc2[nH]1`, for which the growth is 83.3%.
The figure for `O=C(/C(=C/c1ccc([N+](=O)[O-])cc1)SCc1ccc(Cl)cc1)c1ccc(F)cc1` is 48.3%; for `O=c1nc(-c2ccccc2)c2cc(-c3ccc(N4CCCC4)nc3)ccc2[nH]1` it is 88.3%; for `COc1ccc(/C(=N\O)c2cc(C)c(OC)c(C)c2)cc1O` it is -38% (active).
For `C=C(C)[C@@H]1CC[C@]2(C(=O)OCCOCCOCC[P+](c3ccccc3)(c3ccccc3)c3ccccc3)CC[C@]3(C)[C@H](CC[C@@H]4[C@@]5(C)CC[C@H](OC(C)=O)C(C)(C)[C@@H]5CC[C@]43C)[C@@H]12` the value was -75.7% (active); for `COc1ccc2nc(-c3ccc(Cl)cc3)cc(C(=O)N3N=C(c4ccc(N)cc4)CC3c3ccccc3)c2c1` (stereo not given), 42.3%.
For `C=C1C(=O)O[C@H]2[C@H]1CC/C(C=Nc1c(N)cc(C(F)(F)F)cc1Br)=C\CC[C@@]1(C)O[C@@H]21` the value was -52.1% (active).
As for `NC(=O)c1ccc2nc3c(n2c1)C(=O)C(=O)c1ccccc1-3`, the growth was -69% (active).
The figure for `C[C@]12CC[C@@H]3c4ccc(O)cc4CC[C@H]3[C@@H]1C[C@H](O)C2` is 128%; for `C=C1C(=O)O[C@H]2[C@H]1CC/C(COC(=O)c1cccnc1)=C\CC[C@@]1(C)O[C@@H]21` it is 52.9%.
For `Cc1cc2ccccc2c[n+]1CC(=O)c1ccc(-c2ccccc2)cc1` the value was 32.5%; for `COc1ccc(-c2nc(C#N)c(NCC(c3ccc(Cl)cc3)N3CCCCC3)o2)cc1` (stereo not given), 87.6%; for `COc1ccc(C2=NN(c3ccc(S(N)(=O)=O)cc3)C(c3ccc(Cl)cc3)C2)c(O)c1` (stereo not given), 69.7%.
With `C=C1C(=O)O[C@H]2[C@H]1CC/C(COC(=O)n1ccnc1)=C\CC[C@@]1(C)O[C@@H]21`, the growth was 64.6%.
As for `Cc1cccc(C)c1NCc1nnc(-c2ccco2)o1`, the growth was 103%.
The figure for `CC1CCCN(CCCCCOc2ccc3oc4ccc(Cl)cc4c(=O)c3c2)C1` (stereo not given) is 57.5%; for `CCCCc1nc(Cl)c(C2CC(c3ccc(Cl)cc3)=NN2c2cc(Cl)cc(Cl)c2)[nH]1` (stereo not given) it is 96.1%.
For `COc1ccc2c(c1)/C(=C1\S/C(=N/c3nnc(C)s3)NC1=O)C(=O)N2Cc1ccc(Cl)cc1` the value was 79.9%; for `COC(=O)/C=C1\SC(=Nc2cccc(OC)c2)N(CCc2c[nH]c3ccccc23)C1=O`, 75.8%; for `COCCc1n(Cc2ccc3ccccc3c2)c2ccccc2[n+]1Cc1ccc2ccccc2c1`, -71% (active).
The figure for `O=C(NC[C@H](O)CN1CCc2ccccc2C1)c1cc(NC2COC2)ncn1` is 92.4%; for `NS(=O)(=O)c1ccc(N2Cc3cc(Cl)ccc3OC3=C2C(=O)N(CC2CCCCC2)C3=O)cc1` it is -83.2% (active); for `Cc1cc(Cl)cc(CN(Cc2ccccc2)Cc2c(O)ccc3ccccc23)c1O` it is 115%.
As to `O=C(Nc1nccs1)c1noc2ccccc12`, the growth was 104%.
The figure for `O=C(O)c1cc(N=Nc2ccc(-c3ccc(N=Nc4c(S(=O)(=O)O)cc5ccc(Nc6ccccc6)cc5c4O)cc3)cc2)ccc1O` is 114%; for `Cc1[nH]c2ncnc(Oc3ccc(NC(=O)Nc4ccc(Cl)c(C(F)(F)F)c4)cc3)c2c1C` it is 60.3%.
For `Fc1ccc(N/N=C/c2ccc(-n3cccn3)cc2)cc1` the value was 98.1%; for `COc1ccc(-c2cc(-c3nnc(SCC(=O)Nc4ccc(/C(C)=N\O)cc4)n3-c3ccccc3)c3cc(OC)ccc3n2)cc1`, 93.6%.
